Our source for the growth values is PubChem BioAssay (NCI).

What all share (assay): NCI-60 one-dose screen, 48 h (100 = growth as untreated, 0 = no growth, -100 = all killed)
Common to all, as to conditions: 10 µM unless noted

The test system of test [1] is HCT-15 colon.
In test [2] the test system is HT29 colon.
For test [3], the system named is SNB-75 CNS.
For test [4], the system named is SNB-19 CNS.
The test system of test [5] is U251 CNS.
In test [6] the test system is PC-3 prostate.
The test system of test [7] is SK-MEL-5 melanoma.
The test system of test [8] is UACC-62 melanoma.
Test [9] has as its system LOX IMVI melanoma.
The subject of test [10] is SK-MEL-28 melanoma.
Test [11] has as its system EKVX NSCLC.
Test [12] relates to SN12C renal.
The test system of test [13] is UO-31 renal.
The subject of test [14] is TK-10 renal.
In test [15] the test system is ACHN renal.
For test [16], the system named is A498 renal.
In test [17] the test system is CCRF-CEM leukemia.
Test [18] relates to MOLT-4 leukemia.
The test system of test [19] is CAKI-1 renal.

Structures are written as SMILES. About 83,000 compounds went through this panel and 20% of them were active in at least one assay; those are over-represented in the sample as a whole.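 Growth was measured after 48 h exposure to one concentration of compound in 96-well plates. Values under 10 count as active.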 Values without a mark were called inactive. Active and inactive are the calls of the source.

`CCCNC(=O)c1cn2ncnc(Nc3cc(C(=O)NC4CC4)ccc3C)c2c1C`: the growth is 87.2% in test [1]; 81.9% in [2]; 74.6% in test [3]; 70.7% in [4]; 77.2% in test [5]; 74.3% in test [6]. Besides, the growth is 38.2% in test [7]; 49.1% in test [8]; 40.1% in [9]; 30.1% in test [10]; 87.2% in test [11]; 88.4% in test [12]. The growth in [13] is 45.2%; in [14], 104%; in test [15], 58.6%; in test [16] it was 56.9%; in [17] it was 73.9%; in test [18], 92.6%.

`COc1cc2ncnc3c2cc1OCCCCCN(C)Cc1ccc(Br)cc1N3`: the growth in [1] is 19.5%; in test [2], 28.9%; in [3] it was 74.5%; in test [4], 88.4%; in [5], 68.6%; in test [6], 39%. Besides, the growth was 72.7% in test [7]; 43.8% in [8]; 32.8% in [9]; 74.8% in test [10]; 21.4% in test [11]; 32.5% in test [12]. The growth in [13] is 11.2%; in [14], 3.42% (active); in test [15], 8.64% (active); in test [19], 19.3%; in test [17], 51.8%; in test [18], 22.1%.

Regarding `CC(C)(C)c1ccc(Cn2cc(CSc3nc4ccccc4s3)nn2)cc1`, the growth in test [1] was 99.7%; in [2], 99.6%; in test [3] it was 94%; in [4], 89.8%; in test [5], 93.3%; in test [6], 96.1%. Besides, the growth in test [7] is 106%; in test [8], 88.4%; in test [9] it was 103%; in test [10], 96.4%; in [11], 98.3%; in test [12] it was 90.8%. Moreover, the growth was 65.2% in [13]; 88.7% in [14]; 97.2% in test [15]; 87% in test [16]; 95% in [17]; 95.7% in test [18].

With `FC(F)c1nc2ccccc2n1-c1nc(N2CCOCC2)nc(N2CCOCC2)n1`, the growth in test [1] was 9.28% (active); in [2], 2.81% (active); in [3] it was -48% (active); in [4], 10.5%; in [5], 4.05% (active); in [6] it was 7.59% (active). Moreover, the growth was -41.8% (active) in test [7]; -50% (active) in test [8]; -17.9% (active) in test [9]; -31% (active) in test [10]; 2.75% (active) in [11]; 8.54% (active) in test [12]. In addition, the growth in test [13] was -26.2% (active); in test [14], -27.9% (active); in test [15], -8.61% (active); in test [19], -11% (active); in test [17], 8.99% (active); in test [18] it was 1.48% (active).

As for `CCNC(=O)Nc1nc2ccc(Oc3ccnc(C(=O)NC)c3)cc2s1`, the growth is 52.7% in test [1]; 29.8% in [2]; 77.1% in test [3]; 81% in [4]; 58% in test [5]; 76.1% in test [6]. Further, the growth was 66.8% in [7]; 60% in test [8]; 70.7% in [9]; 80.3% in test [10]; 85.9% in test [11]; 91.9% in [12]. Also, the growth in test [13] was 88.2%; in test [14], 86.5%; in [15], 96.4%; in test [16] it was 69.9%; in test [17], 62.8%; in test [18] it was 47.9%.

As for `COc1cc2nccc(Oc3ccc(NC(=O)Nc4cc(C)on4)c(Cl)c3)c2cc1OC`, the growth is 18.3% in [1]; -9.07% (active) in [2]; -6.16% (active) in test [3]; 32.8% in test [4]; 28.2% in test [5]; 21.1% in test [6]. For the same compound, the growth in [7] was -19.7% (active); in test [8], 11.5%; in test [9], -2.96% (active); in test [10], 23.2%; in [11] it was 37.6%; in test [12] it was 11.6%. Moreover, the growth in test [13] was -15.3% (active); in test [14] it was -15.8% (active); in test [15] it was 13.7%; in test [16], -35.9% (active); in test [17] it was 22.3%; in test [18], 7.51% (active).

Consider `O=C1NC(=O)[C@@H](c2cn3c4c(cccc24)CCC3)[C@@H]1c1c[nH]c2ccccc12`, for which the growth is 16.8% in test [1]; 0.272% (active) in test [2]; 5.51% (active) in test [3]; 27.3% in test [4]; 8.44% (active) in test [5]; 21.1% in test [6]. Besides, the growth in test [7] is 3.82% (active); in test [8] it was 33.9%; in test [9], 19.2%; in test [10], 61.3%; in test [11], 31.4%; in [12], 31.1%. For the same compound, the growth was 45.9% in test [13]; 43% in test [14]; 35.7% in [15]; 11.8% in test [16]; 20.9% in test [17]; 18.6% in [18].
